Assay results taken from PubChem BioAssay AID1347426 (Functional Genomics Laboratory (NCATS/FGL), 2020).
Screen size: about 31,000 sequences; about 1,400 (4.5%) were called active. Only a selection was taken, and actives are over-represented in it overall. A number with no mark means an inactive call.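 How the source made its calls: active means median seed-adjusted z-score above 1 or below -1; inactive means the rest.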

Test: Novel Modifiers of Survival Motor Neuron (SMN) Protein: Gene Identification via Genome-wide siRNA Screen;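 further: luminescence tracks full-length SMN protein made from the SMN2 reporter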
Details: HEK293T SMN2-luciferase reporter, siRNA knockdown, 72 h; actives lie on both sides
Summary of the method: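 Luciferase signal, proportional to full-length SMN made from an SMN2 cDNA reporter in stable HEK293T cells, was read 72 h after siRNA reverse transfection. Values were expressed as MAD scores after non-targeting-control normalization and log10 conversion; seed analysis flagged off-targets.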

Sequence | median seed-adjusted z-score
CGACUUGCUAAGCUACAUATT against MAOA | 0.665
ACUUGGAUCAUUUCCCUGATT against SLC13A5 | 0
GGCCCUUCAUCGAUAGCUATT against APEX2 | -0.347
GCAGUUGGAGAGAUAAUAATT against VRK1 | -0.148
AGAUCUAUGAGAUUGAACATT against PRKAG3 | -1.03 (active)
GGGUGAAGUCUCUCAAGAATT against LLGL1 | -1.13 (active)
GGUUAAAAGUCGGUCCCAATT against SGCG | 0.886
AGCUUUCUUGAGCACCUGATT against LRRC32 | 0.0464
CUUCAAAGGUGACAAGUAUTT against MMP24 | -1.28 (active)
CCAGCUUGCUUGUGUAUAATT against PPP1R14A | 0.0124
AGCUCUUUGCUACAGAUGATT against ACAD8 | 1.06 (active)
CUAAGACCAGUAUAGUAAATT against ARF6 | -0.805
GGAGCUUUGUCAAGAAGAUTT against FKBPL | -1.11 (active)
GGAUGAUUCGGAAGGUGAATT against ZNF467 | 0
GCUCAAAGGUCUCACCUGCTT against SLC35A2 | 1.06 (active)
CAAACUCUACAUCACCUUUTT against GPR32 | -1.2 (active)
GAAGAGCCGUAUGAUCGAATT against ZNF432 | -0.124
GACUGAUCCCUCUACUUCATT against SNTG1 | 0.167
GGAGUGUGAUGAUUCGUGATT against DGKK | 0
CAUUAAAGCAGCUACCAAUTT against PSMC3IP | -0.0482
GGAAGACUCAUUGAACAUATT against CASP1 | -0.331
GGAUGCUGCUGAGAACUAUTT against PIK3R3 | -1.88 (active)

Sequence | median seed-adjusted z-score
GAACAAUGAGUAUAUCCUATT against PPP2R5B | 0.237
GAACCACAAUGUUAACAAUTT against CYBRD1 | 0.623
GAGCUUGUAUAUGAAGCUATT against PDCD4 | -0.0842
AGAGAGUGGUUUUUCCUCCTT against WWP2 | -0.685
GCAACAUAUGGGAAUUAGATT against MEIS1 | 0
CAGUCGUUGCUGUCAAAAATT against RGS9 | 0.0665
GGAUGAUAUCAACUGCUAUTT against ACVR2A | -0.22
GAGGAUUACUAAUUGAUCUTT against CHM | 0.743
GCUUUGAUUUCACCAACAATT against GCM2 | -0.241
CAAGGUAGCUCAGCACUGATT against PEX6 | -0.281
GGACUCUCAUGAGUGCUGATT against ACP2 | -0.00569
CGCAGGUUCUACCAGAUGATT against HS3ST6 | 0
GAGCUGGGAUGAUAAAGAUTT against AGPAT2 | 0.38
GUUGUUCCUUUGUAUCCAATT against DHX32 | -0.12
AGAGCAUUGGGUACACCAATT against COL6A2 | 0.0119
GGACAACCAUCUUCAAAGATT against ZKSCAN5 | -0.229
CAACCAAAGUCGAAUAUGATT against PLK1 | -2.57 (active)
GAAGAGAACUCUAAGAUCATT against CAMK1G | -0.358
GGAAAAGUUCUGAAGACUATT against CPOX | -0.135
GGAGGACAAUCAGCAAGGATT against SPOCK2 | 0.967
GAGUGGACAUUCUAAUCAATT against RDH13 | 0.208
CUACUGUUCUUGACCACAATT against DHX15 | 1.36 (active)

Sequence | median seed-adjusted z-score
GGAUAUCAACUUAUUAGAUTT against XPO1 | 1.12 (active)
AGAUCGACCAGAACGUGGATT against APOA4 | 0.195
CUUCAGUGCUGAUCAGGUATT against NDUFA2 | -0.694
CUACACCUGUUUCAACAGATT against USPL1 | -1.87 (active)
CGUCAUGAGCCUCUACGAATT against PTPN5 | 0.22
GAUCUACCGAAUACAAGAATT against GPR171 | -0.449
GGAGCGGAAUGAACUCAAATT against RILP | 0.503
GCCUAAACAGUGACCGAUUTT against BDH1 | -0.0253
GAGUGAGACUGGGACAAGATT against TAPBP | -0.786
CUCUUAUGUUGGAUAUGUATT against USP14 | 0
GGGUCCCUAUUAUCCAGCATT against BAT3 | 0.567
CGGCAACUUCAAUAACAGUTT against LPHN1 | -1.03 (active)
GGAUGUUCACAACCGAAUUTT against CTNNB1 | 0.0802
CGACAGAGGCAGACACAGATT against BATF | -0.0501
CAGAUGCAGCACUCACUUUTT against MMP17 | -0.653
CCGUGGUUACAGAAACGUATT against ABHD3 | -0.126
GAAUGUCAUCCGUAUUUCATT against AKR1C3 | -0.00538
GCACCCACGUCAUCCCUAATT against GRIN1 | -0.137
CGGGAACACGUUUCAGGGATT against GPR157 | 0.152
GAGACUGUGCAGAUGUAUATT against ANGPT1 | 0.289
AAAUGCAAUUCAAGCCUUUTT against GFRA1 | 0.125
GGAAGUUCGCAGAAAAGUATT against PDIA5 | 0.989

Sequence | median seed-adjusted z-score
GCAUGACCUCUGUAAGGGATT against ANK1 | -0.282
AAUCAGAUUCUCAACCUAATT against KRT10 | 0.493
GCAAGAUCCGAGAAGAAUATT against TUBB | -0.307
GAAGCAUGAUGGACAGGAUTT against ISOC1 | 0.104
GGUAAUAAAUGGGUUGGAATT against PTGR2 | 0.14
CUCUAGUCGCGUCAAGUUUTT against NISCH | -0.0757
GUGUGAGGGUUGAACUCAATT against EGLN1 | 2.05 (active)
UCAUCGGCGUGAUCGUGUATT against CACNG8 | 0.214
GAGUGAAGAUGAGUUGACATT against XRCC6 | 0
GGCUGUAUCACAUCGGUUATT against CCR2 | -0.00107
AUAUAACACUUCUACUCUUTT against CMA1 | -0.0475
GAUGAUGACUUACAUAGAATT against TRRAP | -1.25 (active)
CUGUCCGUAUGAUUACAAATT against ZFAND5 | 0.0289
GGCUGUCUGCUGUACGAGATT against NEK6 | -0.674
GGUUGCUAUAUGUUCCGAATT against MLL | 0.227
GGAGUAUAUUGAGUAUGGATT against CNOT1 | 1.2 (active)
AGACGUACCGAGAGGAGUATT against PLA2G2F | 0.508
GCAAGGCGGUGUUUAUGGATT against DLX1 | 0.0356
GAAGCUCUCUUGACUAUGATT against FKBP3 | -0.102
GGUCAGAACAUUCACCGAATT against CFTR | -1.23 (active)
GGAUGACAGUCUCAUUGCATT against GON4L | 0.116
CGUUCGGUCUGACGCAGUATT against LRP5 | -1 (active)

Sequence | median seed-adjusted z-score
GCUCGUAAACUAGCUAAUATT against RCOR3 | 0.0446
UCACAGACGAGGCAUUUAATT against FTCD | -0.27
GCAGUGUACCCGUCAUUAUTT against SEMA4B | 0.185
CCAUGCUCGUGGUGCACAATT against B3GNT7 | -1.05 (active)
GAGAGUAAAUAUGCGAAUATT against ATP8B1 | 0.357
GGGCGAGUAUGACCGAUCATT against CTRL | 0.0758
GCCUGGAACUCGUUAGCAATT against TRMT11 | -0.707
GCAUACGAUUUUAAGCGGATT against PTEN | -0.408
CAAGGGCACAGGCACAAAATT against SBK1 | 0.0587
CAACUGCAAGAGGACUGUATT against SLC10A4 | 0.069
CCUGUGGUUUGCUAUCUAATT against SLC24A5 | -0.166
CCACAAGAGUUCGAACUCATT against ZFX | -0.581
GAGUGGAAAUUUCACCUAUTT against IFNAR2 | -0.219
GACGACCAAUUAUAGUUUATT against ZRANB1 | -0.347
CCAAGAAGAUCAGCACCUUTT against GPR26 | -1.33 (active)
CUUAGACUGUUUCCACUUATT against PARK2 | 0.146
CGAUGUCAGUAGGAACCUUTT against PSMC1 | -2.23 (active)
AGCUCAACCGGUUUAAUAATT against SLC9A1 | 0
GCAUCUCAUCGGAAGAGGATT against MAP3K12 | -0.6
GACGGCCUCUAUUACCUCUTT against LTB | 0.646
GGACUUAACGGUAUCCAAATT against PCDHB10 | -0.09
